Molecules are shown by their SMILES. Activity calls are given as the source filed them.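 Rule for the calls, unless noted: active = inhibition above 20% together with a positive visual image hit; inconclusive = visual image hit but inhibition not above 20%; inactive = no visual image hit.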

The nature of experiment [1]: inhibitors of TNFa-induced NFkB p65 translocation, primary screen, imaging, HUVEC, MLSMR starter and 10KST1 sets (AID 438).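 For inhibition: signal is the nuclear over cytoplasmic p65 intensity ratio per well.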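 Note: compound added about 3h40 before a 20 min TNFalpha stimulation.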 As to conditions: HUVEC TNFa-induced p65 nuclear translocation; cell count: measured here: nuclei count (cytotoxicity indicator), at 2.08 µM; inhibition: at 2 µM, stronger effect = higher value, 0% TNFa-plus-vehicle, 100% no-TNFa wells.
The nature of experiment [2]: reduction of polyQ htt aggregates in cells – imaging, exon1htt(103Q)mCFP cells, high-content imaging, primary screen (AID 483;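 active = visual image review flags a hit and inhibition of aggregation exceeds 20%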;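 note: compound exposure lasted 3 days before fixation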;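 for nuclei count: percent of the per-plate median nuclei count of sample wells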). As to conditions: exon1htt(103Q)mCFP cell line, aggregate imaging, at 2 µM; inhibition of aggregation: stronger effect = higher value; nuclei count: measured here: cell count, toxicity.
A short description of experiment [3]: endothelial E-selectin expression blockers – imaging, HUVEC, immunofluorescence, MLSMR starter and 10KST1 sets, primary screen (AID 487;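 active = visually confirmed hit in the image check and inhibition above 20%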;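 for inhibition: signal is fraction of cell area covered by stained E-selectin grains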;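 for nuclei count: 100% = median nuclei count of all wells on the same plate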). As to conditions: HUVEC TNFalpha-induced E-selectin immunofluorescence imaging, at 2 µM; inhibition: stronger effect = higher value; nuclei count: measured here: cell number, toxicity.
Experiment [4] concerns the target Voltage-gated potassium channel subunit beta-2 (Rattus norvegicus) (UniProt P62483). Briefly: inhibitors of rat Kvbeta2 reductase activity – biochemical, NADPH fluorescence, primary screen (AID 622;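 active = fluorescence slope higher than the sample average by over 3 SD, cut at about -0.22 in these data, passing the limit was not always enough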;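 note: slope of raw intensity against log time taken from 70 to 1610 s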). As to conditions: recombinant KvBeta, 4-cyanobenzaldehyde reduction, at 10 µM, stronger effect = higher value.
Experiment [5] has the same target. Briefly: enhancers of rat Kvbeta2 NADPH turnover – biochemical, NADPH fluorescence, primary screen (AID 623;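 active = NADPH fluorescence slope more negative than the mean of all samples by about 3 SD, 99.7% confidence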;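 note: fluorescence intensity change per second fitted from 20 to 320 s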). As to conditions: Recombinant KvBeta, NADPH fluorescence decrease slope, 10 min; at 10 µM; stronger effect = lower value.
Experiment [6] has as its target Alpha-2C adrenergic receptor (Homo sapiens) (UniProt P18825). As to the kind of experiment: compounds altering alpha2C-coupled GIRK flux – cell-based, HEK293 alpha2C/GIRK1/2, thallium flux, primary screen (AID 624;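 active = fluorescence slope after compound addition differing from the mean of all screened samples at 99.7% confidence, in either direction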;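 note: slope of fluorescence ratio to pre-addition baseline per second over 15 to 24 s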). As to conditions: thallium flux BTC fluorescence, at 10 µM, actives lie on both sides.
A short description of experiment [7]: blockers of RIG-like receptor reporter activation – cell-based, Sendai virus stimulus, luciferase, 10K MLSCN set, TLR/RLR signaling modifier project, primary screen (AID 602276;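 active = inhibition at or above 50% at 10 µM; inactive = inhibition below 50%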;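 note: firefly luciferase from ISG56 promoter only with Renilla not read in this screen; 0% = Sendai virus plus DMSO and 100% = medium plus DMSO without virus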). As to conditions: HEK293 RL24 IRF3 luciferase reporter, at 10 µM, stronger effect = higher value. On the technique in general: In a reporter assay the amount or activity of a reporter protein is the signal.

Experiment [8] in a line: TLR3 IRF3 reporter activation blockers – cell-based, poly I:C stimulus, luciferase, 10K MLSCN set, primary screen (AID 602277;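 active = inhibition of the reporter signal at or above 50%; inactive = inhibition below 50%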). As to conditions: HEK293-TLR3 RL24 IRF3 luciferase reporter, at 10 µM, stronger effect = higher value.

Chain of Voltage-gated potassium channel subunit beta-2 (Rattus norvegicus) (P62483 whole entry, looked up): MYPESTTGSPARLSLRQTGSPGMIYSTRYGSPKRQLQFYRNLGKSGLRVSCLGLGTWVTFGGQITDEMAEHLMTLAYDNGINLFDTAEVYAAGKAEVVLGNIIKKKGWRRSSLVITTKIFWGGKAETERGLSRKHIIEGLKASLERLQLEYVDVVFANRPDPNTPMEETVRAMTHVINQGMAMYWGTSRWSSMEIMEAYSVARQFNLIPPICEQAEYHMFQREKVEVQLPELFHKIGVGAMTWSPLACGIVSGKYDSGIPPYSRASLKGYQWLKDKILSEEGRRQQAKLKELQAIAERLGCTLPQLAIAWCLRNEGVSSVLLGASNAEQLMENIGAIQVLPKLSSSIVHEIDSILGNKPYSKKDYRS
Chain of Alpha-2C adrenergic receptor (Homo sapiens) (P18825 whole entry, looked up): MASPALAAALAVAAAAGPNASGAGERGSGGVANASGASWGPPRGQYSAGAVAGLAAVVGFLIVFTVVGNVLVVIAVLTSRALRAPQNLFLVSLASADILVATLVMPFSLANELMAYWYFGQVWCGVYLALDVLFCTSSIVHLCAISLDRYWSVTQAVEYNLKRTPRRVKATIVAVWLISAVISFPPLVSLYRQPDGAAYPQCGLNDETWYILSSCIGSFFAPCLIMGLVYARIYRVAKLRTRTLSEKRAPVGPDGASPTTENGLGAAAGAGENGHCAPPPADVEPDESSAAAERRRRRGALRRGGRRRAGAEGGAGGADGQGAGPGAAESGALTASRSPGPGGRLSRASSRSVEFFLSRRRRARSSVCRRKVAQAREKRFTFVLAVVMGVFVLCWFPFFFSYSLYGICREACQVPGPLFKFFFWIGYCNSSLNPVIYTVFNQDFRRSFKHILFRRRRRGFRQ

The inhibition is the relative decrease from the control value, in per cent. On to `CCn1c(CSc2nc(C)cc(C)n2)nnc1SCC(=O)Nc1ccccc1`, for which, in experiment [1], the cell count was 579. Also, the inhibition in experiment [1] was 1.9% (inactive); in experiment [3], -38.7% (inactive); in experiment [7], -15.1% (inactive); in experiment [8], -10.7% (inactive). Besides, the inhibition of aggregation in experiment [2] is -15.5% (inactive). Moreover, the nuclei count in experiment [2] amounted to 101%; in experiment [3] it was 142%. Further, in experiment [4], the fluorescence slope is -0.436 (inactive). Besides, the NADPH fluorescence slope in experiment [5] was -3.8e-05 (inactive). Also, the slope in experiment [6] is 0.00615 (inactive).

As to `CC1(C)NC(=O)N(CC(O)COc2cccc(F)c2)C1=O` (centres undefined), the cell count in experiment [1] turned out to be 690. Moreover, the inhibition was -1.1% (inactive) in experiment [1], -65.7% (inactive) in experiment [3], -5.23% (inactive) in experiment [7] and 19.5% (inactive) in experiment [8]. Besides, the inhibition of aggregation in experiment [2] was 8.4% (inactive). The nuclei count turned out to be 72.2% in experiment [2] and 105% in experiment [3]. Moreover, in experiment [4], the fluorescence slope is -0.592 (inactive). Further, the NADPH fluorescence slope in experiment [5] was -2.3e-05 (inactive). For the same compound, the slope in experiment [6] was 0.00622 (inactive).

For the compound `COc1ccc(OCC(=O)Nc2cccc3ncccc23)cc1`, in experiment [1], the cell count is 629. Besides, the inhibition in experiment [1] is -16.2% (inactive); in experiment [3], 23.2% (inactive); in experiment [7], 1.02% (inactive); in experiment [8] it was -8.12% (inactive). Besides, the inhibition of aggregation in experiment [2] is 31.6% (inactive). For the same compound, the figures for the nuclei count in experiment [2] and in experiment [3] were 84.8% and 95.6%, respectively. Besides, in experiment [4], the fluorescence slope is -0.622 (inactive). In experiment [5], the NADPH fluorescence slope was -5.4e-05 (inactive). For the same compound, the slope in experiment [6] was 0.00436 (inactive).

As for `CN1CCN(Cc2nc3c(c(=O)n(C)c(=O)n3C)n2Cc2ccccc2Cl)CC1`, the cell count in experiment [1] was found to be 746. In addition, the inhibition in experiment [1] was -15.7% (inactive); in experiment [3], -14.4% (inactive); in experiment [7], 4.15% (inactive); in experiment [8], 45.1% (inactive). The inhibition of aggregation in experiment [2] is 4.7% (inactive). The nuclei count in experiment [2] amounted to 100%; in experiment [3] it was 105%. In experiment [4], the fluorescence slope is -0.409 (inactive). Also, the NADPH fluorescence slope in experiment [5] is -2e-05 (inactive). Moreover, the slope in experiment [6] was 0.00482 (inactive).

For `CCC(=O)N1CCN=C1SCc1ccc(Cl)cc1`, in experiment [1], the cell count is 233. The inhibition was -4.9% (inactive) in experiment [1], 7.9% (inactive) in experiment [3], 21.3% (inactive) in experiment [7] and 43.1% (inactive) in experiment [8]. Also, the inhibition of aggregation in experiment [2] was -22.3% (inactive). Further, the nuclei count stood at 111% in experiment [2] and 106% in experiment [3]. The fluorescence slope in experiment [4] was -0.559 (inactive). Moreover, in experiment [5], the NADPH fluorescence slope was 5.6e-05 (inactive). Moreover, the slope in experiment [6] is 0.00598 (inactive).

On to `COc1ccc(-c2ccc(-c3nnn(CC(C)=O)n3)cc2)cc1`, for which the cell count in experiment [1] stood at 277. Besides, the inhibition was -6.2% (inactive) in experiment [1], -65% (inactive) in experiment [3], -41% (inactive) in experiment [7] and -130% (inactive) in experiment [8]. In addition, the inhibition of aggregation in experiment [2] was -10.7% (inactive). The results for the nuclei count in experiment [2] and in experiment [3] were 111% and 130%, respectively. The fluorescence slope in experiment [4] was -0.516 (inactive). The NADPH fluorescence slope in experiment [5] is -4.2e-05 (inactive). In experiment [6], the slope is 0.00693 (inactive).

On to `C=CCOc1ccccc1/C=c1\sc2nc(=O)c(C)nn2c1=O`, for which, in experiment [1], the cell count was 704. In addition, the inhibition in experiment [1] was -11.1% (inactive); in experiment [3], -31.3% (inactive); in experiment [7] it was 15.6% (inactive); in experiment [8], 26.5% (inactive). The inhibition of aggregation in experiment [2] is 7.5% (inactive). Besides, the values for the nuclei count in experiment [2] and in experiment [3] were 100% and 106%, respectively. For the same compound, the fluorescence slope in experiment [4] is -0.362 (inactive). In addition, in experiment [5], the NADPH fluorescence slope is 1.8e-05 (inactive). For the same compound, the slope in experiment [6] is 0.0042 (inactive).

For `COC(=O)c1cc(-c2ccccc2)sc1NC(=O)c1cc(C)on1`, the cell count in experiment [1] is 365. The inhibition in experiment [1] was -2.2% (inactive); in experiment [3], -21.2% (inactive); in experiment [7], -14.9% (inactive); in experiment [8], -8.07% (inactive). Further, in experiment [2], the inhibition of aggregation was -13.8% (inactive). The nuclei count in experiment [2] turned out to be 104%; in experiment [3], 111%. The fluorescence slope in experiment [4] is -0.342 (inactive). In addition, the NADPH fluorescence slope in experiment [5] is -1.3e-05 (inactive). For the same compound, the slope in experiment [6] is 0.00783 (inactive).

For the compound `Cc1cc(C)c2c(CC(=O)NCc3ccco3)coc2c1`, the cell count in experiment [1] was 262. The inhibition is 5.7% (inactive) in experiment [1], 34.3% (inactive) in experiment [3], 10.9% (inactive) in experiment [7] and 21.2% (inactive) in experiment [8]. Moreover, the inhibition of aggregation in experiment [2] is 23.9% (inactive). The nuclei count in experiment [2] was 74.9%; in experiment [3], 60.6%. The fluorescence slope in experiment [4] is -0.324 (inactive). Further, the NADPH fluorescence slope in experiment [5] was 4e-05 (inactive). Also, the slope in experiment [6] was 0.00608 (inactive).

Take `Cc1cc2cc(CN(CCCN3CCOCC3)C(=O)NC3CCCCC3)c(=O)[nH]c2cc1C`: in experiment [1], the cell count came to 540. The inhibition is -2.5% (inactive) in experiment [1], 0.4% (inactive) in experiment [3], 10.2% (inactive) in experiment [7] and 34.8% (inactive) in experiment [8]. In addition, the inhibition of aggregation in experiment [2] is -7.3% (inactive). Further, the nuclei count in experiment [2] turned out to be 93.3%; in experiment [3] it was 105%. Also, the fluorescence slope in experiment [4] was -0.484 (inactive). The NADPH fluorescence slope in experiment [5] is 6.2e-07 (inactive). The slope in experiment [6] was 0.00496 (inactive).

On to `CS(=O)(=O)N(CC(=O)NCc1ccncc1)Cc1ccc(Cl)cc1`, for which the cell count in experiment [1] came to 614. For the same compound, the inhibition is 8.7% (inactive) in experiment [1], -83.3% (inactive) in experiment [3], 17.3% (inactive) in experiment [7] and 18% (inactive) in experiment [8]. Further, in experiment [2], the inhibition of aggregation is -13.4% (inactive). The nuclei count in experiment [2] worked out at 107%; in experiment [3] it was 121%. Further, the fluorescence slope in experiment [4] was -0.471 (inactive). In addition, the NADPH fluorescence slope in experiment [5] is -1.2e-06 (inactive). In addition, the slope in experiment [6] is 0.00437 (inactive).

On to `COCCn1c(C)cc(C(=O)COC(=O)CCN2C(=O)c3ccccc3C2=O)c1C`, for which the cell count in experiment [1] worked out at 287. Also, the inhibition in experiment [1] is 3.2% (inactive); in experiment [3] it was -6.1% (inactive); in experiment [7] it was 3.96% (inactive); in experiment [8], 4.05% (inactive). Also, the inhibition of aggregation in experiment [2] is 17.1% (inactive). For the same compound, the nuclei count in experiment [2] was found to be 96.8%; in experiment [3] it was 97.3%. Moreover, the fluorescence slope in experiment [4] was -0.528 (inactive). The NADPH fluorescence slope in experiment [5] was 6.5e-06 (inactive). In addition, the slope in experiment [6] was 0.00506 (inactive).

Take `C=CCSc1nc(N)c2c(C)c(C)sc2n1`: the cell count in experiment [1] was found to be 419. Further, the inhibition in experiment [1] is 3% (inactive); in experiment [3] it was -20.5% (inactive); in experiment [7], -7.96% (inactive); in experiment [8], -46.7% (inactive). The inhibition of aggregation in experiment [2] is 29.2% (inactive). Besides, the nuclei count turned out to be 91.8% in experiment [2] and 101% in experiment [3]. Also, the fluorescence slope in experiment [4] is -0.404 (inactive). Besides, the NADPH fluorescence slope in experiment [5] is 1.5e-05 (inactive). Also, the slope in experiment [6] is 0.000164 (inactive).

For the compound `Cc1c(C(=O)NCCC2=CCCCC2)oc2ccc(S(=O)(=O)N3CCC4(CC3)OCCO4)cc12`, the cell count in experiment [1] was 643. Besides, the inhibition in experiment [1] was 10.9% (inactive); in experiment [3], -42.7% (inactive); in experiment [7], 16.2% (inactive); in experiment [8] it was 29.4% (inactive). For the same compound, in experiment [2], the inhibition of aggregation is -35% (inactive). Besides, the figures for the nuclei count in experiment [2] and in experiment [3] were 113% and 106%, respectively. Further, in experiment [4], the fluorescence slope was -0.413 (inactive). Also, the NADPH fluorescence slope in experiment [5] is -5.5e-05 (inactive). Moreover, the slope in experiment [6] was 0.00783 (inactive).

The values are drawn from PubChem BioAssay.
